Laboratory results: PubChem BioAssay AID485364 (National Center for Advancing Translational Sciences (NCATS), 2010)
Among all 360,000 compounds or so, about 11,000 (3.1%) were called active. Where a call stands in place of a potency, no number is given. Roughly 4% stayed inconclusive and do not appear here. The call rests on the fitted dose curve; in most records, active means well fitted inhibition curve with a large enough effect; inconclusive means small, poorly fitted or top-dose-only effect; inactive means no such curve, though single readings can be large or run the other way. For the sample, actives were picked, then their nearest neighbours and some compounds at random.

Target: Schistosoma mansoni thioredoxin glutathione reductase (TGR) (UniProt Q962Y6)
Assay: qHTS Assay for the Inhibitors of Schistosoma Mansoni Peroxiredoxins; further: nearly all actives have a fitted effect of over 60% in size
Conditions: purified TGR, DTNB reduction, TNB absorbance 405 nm; series mostly up to 114 µM
Procedure, shortened: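 Kinetic colorimetric format: TGR-catalysed, NADPH-driven DTNB reduction monitored via TNB absorbance. Enzyme dispensed at 20 nM; compound exposure 15 min at room temperature before reaction start.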
Potency means the concentration at half of the fitted maximal effect.

SMILES | Potency
O=C(CCS(=O)(=O)c1cc(Br)cc2c1N(C(=O)C1CC1)CC2)Nc1ccc(Br)cc1F | inactive
COc1ccc(-c2noc(CCC(=O)N(C)c3ccccc3C)n2)cc1 | inactive
O=S(=O)(NCCc1nnc2ccc(SCc3ccc(Cl)cc3Cl)nn12)c1ccccc1 | inactive
CCOC(=O)C1CCCN(C(=O)c2cccc(S(=O)(=O)N3CCOCC3)c2)C1 (configuration not stated) | inactive
CCOC(=O)N1CCc2c(sc3c2c(=O)n(Cc2ccccc2)c(=O)n3CC(=O)Nc2cccc(C)c2)C1 | inactive
CCOc1ccc(N(CC(=O)Nc2cccc(OC)c2)S(C)(=O)=O)cc1 | inactive
COC(=O)c1ccccc1SC1CC(=O)N(c2cccc(C)c2)C1=O (configuration not stated) | 50.1 µM (active)
Cc1cc(N=Nc2ccc3ccccc3c2)ccc1O | inactive
C=C(Br)CN1CCN(CC(=C)Br)CC1 | 10 µM (active)
COc1c(Cl)cc(C(=O)N(Cc2ccccc2F)C2CCS(=O)(=O)C2)cc1Cl (configuration not stated) | inactive
Cc1c(Cl)cccc1NC(=O)C1CCCN(c2ncnc3onc(C)c23)C1 (configuration not stated) | inactive
CCn1c(COc2ccc(OC)cc2)nnc1SCC(=O)Nc1cc(OC)ccc1OC | inactive
O=C(COC(=O)CCc1c[nH]c(=O)[nH]1)Nc1ccccc1Cl | 44.7 µM (active)
O=C(c1ccco1)N1CCN(C(=O)c2ccc(COc3ccc(F)cc3)o2)CC1 | 44.7 µM (active)
CN(Cc1ccccn1)Cc1nc(-c2ccc(Cl)cc2)no1 | 28.2 µM (active)
FC(F)(F)c1cc(Nc2nc3ccccc3c3nncn23)ccc1Cl | inactive
CCc1ccc(C(=O)CC2(O)C(=O)N(CCc3ccccc3)c3ccc(Br)cc32)cc1 (configuration not stated) | inactive
CN=C1S/C(=C\c2c(OC)cc(OC)cc2OC)C(=O)N1C | inactive
S=C(Nc1cccnc1)Nc1ccccn1 | inactive
O=C(CC1Oc2ccc(Cl)cc2NC1=O)NCc1ccccc1 (configuration not stated) | inactive
COc1ccc(COCCN2CCN(S(=O)(=O)c3ccccc3)CCC2=O)cc1 | inactive
O=C(c1cn2ccccc2n1)N1CCc2c([nH]c3ccccc23)C1c1ccccn1 (configuration not stated) | inactive
CC(=O)N1CCc2cc(S(=O)(=O)NC(Cc3ccccc3)C(=O)NCc3ccc(C)cc3)ccc21 (configuration not stated) | inactive
CCOc1ccc(S(=O)(=O)c2cn(Cc3ccccc3)c3ccc(OCC)cc3c2=O)cc1 | inactive
CCOc1ccc(NC(=O)Cn2c(=O)n(CCCC(=O)NCc3ccc4c(c3)OCO4)c(=O)c3ccccc32)cc1 | inactive
CC(C)CN1CCN(Cc2ccccc2C(F)(F)F)CC1CCO (configuration not stated) | inactive
Cc1ccc2nc(N3C(=O)C(O)=C(C(=O)c4ccco4)C3c3cccc(O)c3)sc2c1 (configuration not stated) | inactive
